High-throughput results from PubChem BioAssay.
BAZ2B block: qHTS Assay for Inhibitors of BAZ2B; Potency, µM (highest dose often 114 µM), inactives show at the highest dose activity change, negative = inhibition, most hits filed as inhibitors; Bromodomain adjacent to zinc finger domain protein 2B (Homo sapiens), Q9UIF8; 360,000 tested, 4.4% active; AlphaScreen BAZ2B-H3K14Ac peptide displacement; further: on the % scale 0 is the no-effect control and ±100 the full control effect; nearly all actives have a fitted effect of over 60% in size
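AlphaScreen luminescence quantifies BAZ2B engagement of H3K14Ac peptide; the protein and biotinylated peptide are both at 50 nM final, buffer PBS pH 7.4 with 0.01% Tween-20, all steps at room temperature.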
JMJD2A Tudor inh: qHTS Assay for Inhibitors of JMJD2A-Tudor Domain. Lysine-specific demethylase 4A (Homo sapiens), O75164. AlphaScreen JMJD2A-Tudor / H3K4me3 peptide binding. Potency, µM (doses to about 114 µM), for the others: at the highest dose activity change, negative = inhibition, hits mostly inhibitors. 390,000 tested, 4.4% active; further: on the % scale 0 is the no-effect control and ±100 the full control effect; nearly all actives have a fitted effect of over 50% in size
VDR inh: Inhibitors of the vitamin D receptor (VDR): qHTS; VDR-SRC2-3 peptide fluorescence polarization, 2 h; Potency, µM, for inactives: max response, negative = inhibition, hits mostly inhibitors; 400,000 tested, 0.93% active; AID 504847, 2011; further: on the % scale 0 is the no-effect control and ±100 the full control effect
Target sequence (P11473 whole entry, looked up): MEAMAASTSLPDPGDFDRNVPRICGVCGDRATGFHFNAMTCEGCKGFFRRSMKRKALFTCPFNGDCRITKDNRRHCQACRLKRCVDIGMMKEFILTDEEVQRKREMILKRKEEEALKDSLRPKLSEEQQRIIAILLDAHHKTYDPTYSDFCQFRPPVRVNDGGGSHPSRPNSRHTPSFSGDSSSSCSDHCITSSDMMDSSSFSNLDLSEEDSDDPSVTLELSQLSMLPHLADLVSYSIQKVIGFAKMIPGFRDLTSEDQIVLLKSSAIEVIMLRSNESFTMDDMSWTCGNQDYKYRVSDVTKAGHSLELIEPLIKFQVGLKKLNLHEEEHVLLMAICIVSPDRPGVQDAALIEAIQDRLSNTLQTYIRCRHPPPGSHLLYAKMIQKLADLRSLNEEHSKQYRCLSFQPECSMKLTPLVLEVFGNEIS
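Fluorescence polarization assay measuring small-molecule disruption of VDR binding to the coregulator peptide SRC2-3. Compounds were pin-transferred (23 nl) into the reagent mix and incubated 2 h at room temperature before reading.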
PLK1 PBD block: qHTS for Inhibitors of PLK1-PDB (polo-like kinase 1 - polo-box domain): Primary Screen. Serine/threonine-protein kinase PLK1 (Homo sapiens), P53350. Plk1 PBD binding of FITC phosphopeptide, fluorescence polarization. Potency, µM, inactives show max response, negative = inhibition, hits mostly inhibitors. 360,000 tested, 2.8% active. AID 720504, 2013; further: series mostly up to about 57 µM; on the % scale 0 is the no-effect control and ±100 the full control effect; nearly all actives have a fitted effect of over 65% in size
G9a inh: qHTS Assay for Inhibitors of Histone Lysine Methyltransferase G9a | Histone-lysine N-methyltransferase EHMT2 (Homo sapiens), Q96KQ7 | Potency, µM (doses to about 102 µM), for inactives: at the highest dose activity, negative = inhibition, usual class: inhibitors | G9a H3K9 monomethylation, AlphaScreen, 2 h | AID 504332, 2011 | 350,000 tested, 8.8% active; further: on the % scale 0 is the no-effect control and ±100 the full control effect; nearly all actives have a fitted effect of over 75% in size
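G9a (20 nM) was preincubated 15 min with compound, then reacted 2 h at room temperature with 500 nM biotin-H3K9 peptide and 20 µM SAM. Monomethyl-H3K9 detected by AlphaScreen using anti-H3K9me1 antibody.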
HP1b chromo inh: HTS for Inhibitors of HP1-beta Chromodomain Interactions with Methylated Histone Tails; 390,000 tested, 0.56% active; Chromobox protein homolog 1 (Homo sapiens), P83916; Potency, µM (series often up to 114 µM), without a hit: at the highest dose activity change, negative = inhibition, hits mostly inhibitors; AlphaScreen HP1-beta / biotin-H3K9me3 peptide binding; further: nearly all actives have a fitted effect of over 70% in size
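Compound inhibition of the preformed complex between 50 nM HP1-beta and 50 nM biotinylated H3K9me3 peptide was read by AlphaScreen. Buffer was PBS pH 7.4 with 0.01% Tween-20. Incubations ran 30 min at room temperature, with 10 ug/mL donor/acceptor beads.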
* hit, by the source's call; [ ] = another dose, or the depositor's remark. Most compounds without a hit are left out; they make up all but 11% or so of the library. The call rests on the fitted dose curve; in most records, active means well fitted curve in the direction sought with a large enough effect; inconclusive means small, poorly fitted or top-dose-only effect, or another doubt; inactive means no such curve, though single readings can be large; an effect the other way counts as inactive or inconclusive. Potency means the concentration at half of the fitted maximal effect.

Results for O=Cc1cccc(OC(=O)/C=C/c2ccco2)c1 ?
BAZ2B block: 6.0%[0.457 µM]; JMJD2A Tudor inh: 35.5µM*; VDR inh: -21.6%; PLK1 PBD block: inconclusive; G9a inh: inconclusive; HP1b chromo inh: 14.1µM*

Results for NC(=O)c1ccc(NC(=O)CSC2=Nc3ccccc3C3CC=NN23)cc1 (stereo not drawn) ?
BAZ2B block: 6.0%; JMJD2A Tudor inh: -8.2%; VDR inh: inconclusive; PLK1 PBD block: -24.9%; G9a inh: 12.6µM*; HP1b chromo inh: 30.2%

Results for O=C1CN(C(=O)CN2CCN(S(=O)(=O)c3ccccc3)CC2)c2ccccc2N1 ?
PLK1 PBD block: 4.1%

What do the screens show for `O=C(CSc1ccc2nnc(-c3cccnc3)n2n1)NCC1CCCO1` (stereo not drawn)?
BAZ2B block: 1.2%; JMJD2A Tudor inh: -3.5%; VDR inh: -3.6%; PLK1 PBD block: -3.4%; G9a inh: inconclusive; HP1b chromo inh: 55.3%

What do the screens show for `Cc1nn(-c2ccccc2)c(Cl)c1/C=C1\C(=O)N(C)C(=S)N1C`?
BAZ2B block: inconclusive; JMJD2A Tudor inh: -23.0%; VDR inh: -17.5%; PLK1 PBD block: -0.4%; G9a inh: inconclusive; HP1b chromo inh: 19.9%

Results for COc1ccc(N2CC(C(=O)Nc3nnc(SCc4cccnc4)s3)CC2=O)cc1 (stereo not drawn) ?
BAZ2B block: -13.5%; JMJD2A Tudor inh: -13.1%; VDR inh: -17.4%; PLK1 PBD block: -19.2%; G9a inh: 50.1µM*; HP1b chromo inh: 30.9%

Results for CCN1CCN(Cc2ccc(NC(=O)c3cc(NC(=O)c4cncc(-c5cccs5)c4)cc(OC)c3)cc2C(F)(F)F)CC1 ?
BAZ2B block: 35.5µM*; JMJD2A Tudor inh: 44.7µM*; VDR inh: 60.6%; PLK1 PBD block: 3.1%; G9a inh: 50.1µM*; HP1b chromo inh: inconclusive

How did Oc1c(Br)cc(Br)cc1/C=N/c1nccs1 do in these assays?
BAZ2B block: inconclusive; JMJD2A Tudor inh: -22.7%; VDR inh: inconclusive; PLK1 PBD block: 29.9µM*; G9a inh: 1.58µM*; HP1b chromo inh: 19.6%

How did CCn1c(/C=C2\C(=O)N(C)c3ccccc32)nc2ccccc2c1=O do in these assays?
BAZ2B block: 56.2µM*; JMJD2A Tudor inh: inconclusive; VDR inh: -13.0%; PLK1 PBD block: -5.0%; G9a inh: -15.9%[59 µM]; HP1b chromo inh: -12.4%

What do the screens show for `CC(=O)c1cccc(NC(=O)c2ccccc2N(Cc2ccccc2)S(C)(=O)=O)c1`?
BAZ2B block: inconclusive; JMJD2A Tudor inh: -7.4%; VDR inh: -6.0%; PLK1 PBD block: -3.9%; HP1b chromo inh: 29.2%

How did O=C1CCc2cc(S(=O)(=O)NCCC(=O)N3CCN(c4cccc(Cl)c4)CC3)ccc2N1 do in these assays?
BAZ2B block: -4.8%; JMJD2A Tudor inh: -17.2%; VDR inh: 41.7%; PLK1 PBD block: -8.9%; G9a inh: -2.2%[59 µM]; HP1b chromo inh: 7.4%

How did CCOc1ccc(NC(=S)N(Cc2ccc(N(C)C)cc2)Cc2ccco2)cc1 do in these assays?
BAZ2B block: 35.5µM*; JMJD2A Tudor inh: 15.8µM*; VDR inh: 3.3%; PLK1 PBD block: -18.9%; G9a inh: 39.8µM*; HP1b chromo inh: inconclusive

Results for Cc1occc1C(=O)NNC(=O)COc1ccc(Br)cc1Br ?
BAZ2B block: 1.7%; JMJD2A Tudor inh: -16.9%; VDR inh: -1.2%; PLK1 PBD block: -5.0%; G9a inh: 7.6%[59 µM]; HP1b chromo inh: 26.3%

What do the screens show for `Cc1ccc(S(=O)(=O)c2nc(-c3ccccc3)oc2SCC(=O)NCC2CCCO2)cc1` (stereo not drawn)?
BAZ2B block: -3.4%; JMJD2A Tudor inh: -30.7%; VDR inh: 0.6%; PLK1 PBD block: -17.7%; G9a inh: 44.7µM*; HP1b chromo inh: -2.0%

What do the screens show for `COc1ccc(N2CC(NC(=O)c3cccs3)CC2=O)cc1OC` (stereo not drawn)?
BAZ2B block: -10.1%; JMJD2A Tudor inh: -7.5%; VDR inh: 7.3%; G9a inh: -2.9%[59 µM]; HP1b chromo inh: 17.1%
